Source: PubChem (National Center for Advancing Translational Sciences (NCATS))
Hits are enriched below; roughly 12% of the tested compounds scored in any of these assays.
Shiga toxin inh: inhibitors of Shiga toxin in Vero cells; AID 2315; Vero cells, Shiga toxin protein synthesis inhibition reporter; inhibition, % at 38.7 µM; hit rate 9.2% among 290,000; in the data active = inhibition mostly above about 28%, no sharp cut-off; inactive = mostly below about 43%
CHX counter: counter-screen hit for Shiga toxin inhibitors, cycloheximide; cell reporter, cycloheximide protein synthesis inhibition counterscreen; max response, %; hit rate 12% among 300,000; AID 2314; in the data active = max response mostly above about 13%, no sharp cut-off; inactive = mostly below about 14%; also: read at 38.3 µM for the half of the compounds with a filed dose
Marburg entry inh: inhibitors of Marburg virus binding or cell entry; AID 540276; Marburg virus pseudotyped entry inhibition, cell reporter; Potency, µM (titrated, usually from 37.8 µM), actives largely listed as inhibitors; hit rate 1.8% among 300,000; calls by dose curve; tested in HEK293 cells
Lassa entry inh: Lassa virus entry inhibition; AID 540256; Lassa virus pseudotype entry inhibition, cell reporter; Potency, µM (top dose mostly 37.9 µM), most hits filed as inhibitors; hit rate 1.2% among 300,000; calls by dose curve; tested in HEK293 cells; also: nearly all actives have a fitted effect of over 50% in size
A number is an active result; n = inactive; u = inconclusive; x = no result given.

SMILES	Shiga toxin inh	CHX counter	Marburg entry inh	Lassa entry inh
FC(F)(F)c1ccccc1NC(=S)Nc1ccccc1	n	n	u	n
O=C(Nc1ncc(Cc2ccc(SC(F)F)cc2)s1)c1ccccc1	n	n	n	u
COc1ccc2cc(/C=N/NC(=O)c3ccc(CN(c4cccc(Cl)c4Cl)S(C)(=O)=O)cc3)c(Cl)nc2c1	n	n	0.56µM	u
CCOC(=O)c1c(S(=O)(=O)N2CCCCC2C)c(C)n(C)c1C (stereo not drawn)	n	n	x	x
CCc1ccc2c(CN3CC=C(c4ccccc4)CC3)cc(=O)oc2c1	n	n	n	n
COc1ccc(OC)c(NCc2cccn2-c2nnc(N3CCC(C)CC3)s2)c1	69	31	x	n
COc1ccc(NC(=O)C2=C(C)Nc3c(C(=O)Nc4ccc(C)cc4)cnn3C2c2cccc(Cl)c2)cc1 (stereo not drawn)	x	x	x	n
C/C(CC(=O)N1CCN(C=O)CC1)=N\NC(=O)c1ccc([N+](=O)[O-])cc1	n	20	x	x
COc1cccc(-n2cc(-c3ccc(F)cc3)[nH]c2=S)c1	86	37	x	x
Cc1ccc(S(=O)(=O)c2ccc(Cl)cc2)cc1S(=O)(=O)NC(C)C(=O)O (stereo not drawn)	n	n	u	n
O=C(CNC(=O)c1ccccc1Cl)c1ccccc1	65.0	50.4	u	u
Cc1cc(C)nc(N(C#N)CC(=O)c2ccccc2)n1	48	37	u	u
COc1ccc(NC(=O)c2cccc(OC(F)F)c2)cc1Cl	130.9	39.3	u	n
Cc1ccccc1Nc1c(-c2cccs2)nc2cccc(C)n12	x	x	n	n
CC(C)CCNC(=O)C(=O)NC1CCCC1	37	11	u	n
CC1CCN(C(=O)CCc2nnc(-c3ccccc3)o2)CC1	97.5	43.4	n	n
c1ccc(CC2CCN(Cc3nc(-c4ccccc4)no3)CC2)cc1	n	15.3	n	n
CCOC(=O)c1cc2c(=O)n3ccccc3nc2n(CC2CCCO2)c1=NC(=O)c1ccccc1OCC (stereo not drawn)	x	x	n	u
Fc1cccc(NC(=S)N2CCc3ccccc32)c1	n	n	n	u
C=CCN(CC=C)C(=O)C1CCN(Cc2ccc(OCc3ccccc3)cc2)CC1	x	18.5	x	x
COc1ccc(C2CC(=O)C3=C(C2)NC(C)=C(C#N)C3c2ccc(N(C)C)cc2)cc1 (stereo not drawn)	n	n	u	13µM
CCCCCCCNc1cccc(C)c1	n	n	n	n
O=C(O)c1ccc(-c2nnc(-c3ccc([N+](=O)[O-])cc3)o2)cc1	n	n	x	x
CCOc1ccc(OCCC(=O)OCC(=O)Nc2ccc(Cl)cn2)cc1	x	x	n	n
CN1CCN(S(=O)(=O)c2cccc(C(=O)Nc3cc(Cl)ccc3N3CCOCC3)c2)CC1	x	x	n	n
SMILES	Shiga toxin inh	CHX counter	Marburg entry inh	Lassa entry inh
COc1ccccc1N1CCN(/N=C/c2cccc(Cl)c2)CC1	151	38	u	n
Cc1cccc(/C=C2\CCC(=C3SCCCS3)C2=O)c1	80	44	u	u
Cc1cccc(OCC2=N/C(=C\N(C)C)C(=O)O2)c1	n	22	n	n
COc1cc(/C=N/NC(=O)C(=O)N2CCCCCC2)ccc1O	n	n	n	n
Cc1onc(-c2ccccc2)c1C(=O)NC(=S)NNC(=O)c1ccc(O)cc1O	n	n	u	2.5µM
COc1ccc(C(=O)NNC(=O)c2cccc(F)c2)cc1	68	26	n	n
CC(=O)Nc1ccccc1C(=O)C(=O)Nc1ccc(Cl)cc1	75.4	16.8	n	u
CCc1ccc(C(=O)COC(=O)C(CCSC)NC(=O)C23CC4CC(CC(C4)C2)C3)cc1 (stereo not drawn)	n	n	n	n
COc1ccc(CNC(=O)c2ccc3ccccc3n2)cc1OC	n	n	u	u
O=C(NCc1cccc(C(F)(F)F)c1)c1cc(Cl)cc(Cl)c1	n	n	n	n
COc1ccc(-c2cc(=NCCCCCC(=O)O)c3cc(C)ccc3o2)cc1	n	n	u	n
Brc1ccc(CSc2nnc(-c3ccco3)o2)cc1	69	63	u	n
CCOC(=O)c1csc(NC(=O)CC2CCCC2)n1	32.1	25.0	n	n
O=C(N/N=C/c1ccc2c(c1)OCO2)c1ccc2ccccc2n1	n	26.4	u	n
O=C(NCCc1ccccc1)c1cnc(Cl)c(Cl)c1	105	31	n	u
COc1ccccc1-n1cnc2cc(C(=O)N3CCOCC3)ccc21	41	25	x	x
Cc1occc1C(=O)N/N=C/C1=C(N2CCOCC2)C(=C/c2ccc(Cl)cc2Cl)/CC1	x	x	n	n
CC1CN(c2nc3ccccc3nc2C(C#N)C(=O)NC2CCCCC2)CC(C)O1 (stereo not drawn)	n	18.7	n	x
CC1=CC23C(=O)C(C=C(CO)[C@@H](O)[C@]2(O)[C@H]1O)[C@H]1[C@@H](C[C@H]3C)C1(C)C (stereo partly drawn)	n	n	x	x
Cc1ccc(SCc2nc(N)nc(Nc3ccccc3C)n2)c(C)c1	47	n	n	n
COc1cccc(/C=N/NC(=O)c2nc(-c3ccccc3)cc(-c3ccccc3)n2)c1O	n	14.9	u	u
COc1ccc(Nc2ccnc3ccccc23)cc1	n	17.6	u	n
COc1ccc(NCc2cc3cc4c(cc3n(CC(=O)Nc3ccc(F)cc3F)c2=O)OCO4)cc1	x	x	x	n
O=C(NCc1ccco1)c1ccc(Cn2c(=O)c3sccc3n(Cc3cccc(F)c3)c2=O)cc1	n	26	n	x
CC(=C\C(=O)O)/C(=C\c1cccc2ccccc12)C(=O)O	83	25	n	n
SMILES	Shiga toxin inh	CHX counter	Marburg entry inh	Lassa entry inh
CC1CCC(NC(=O)c2ccc3c(c2)N(Cc2cccc(F)c2)C(=O)c2ccccc2S3)CC1 (stereo not drawn)	x	x	x	n
COc1ccccc1CNC(=O)C(CC(C)C)NS(=O)(=O)c1ccc2c(c1)oc(=O)n2C (stereo not drawn)	n	n	n	n
COc1cccc(CNC(=O)CCC2CCCN(C(=O)c3cc(C)on3)C2)c1 (stereo not drawn)	n	n	x	x
Cc1ccc(SCC(=O)NCCc2ccccc2)cc1	n	14	n	u
CCc1ccc(NC(=S)Nc2cc(C(=O)O)ccc2N2CC3CC(C2)c2cccc(=O)n2C3)cc1 (stereo not drawn)	70.0	n	x	x
C(=N\n1cnnc1)/c1ccc(OCc2ccccc2)cc1	n	24	n	n
COCCCNC(=O)CCc1nnc(Cc2ccc(-c3ccccc3)cc2)o1	n	n	n	n
COC(=O)c1ccc(Cl)c(-c2ccc(/C=N/NC(=O)Nc3ccccc3)o2)c1	n	n	n	n
CCCNC(=O)CS(=O)(=O)c1ccccc1	n	10	x	x
NC1=NC(=O)/C(=C/c2c(OS(=O)(=O)c3ccc(Cl)cc3)ccc3ccccc23)S1	n	n	n	n
CN(CC(=O)Nn1cnnc1)S(=O)(=O)c1ccccc1	n	n	n	n
O=C(c1cccnc1)N1CCN(c2ccc3ccccc3n2)CC1	n	n	x	x
O=C(Nc1cccc(C(=O)O)c1)Nc1ccc2c(c1)OCO2	36	30	u	0.32µM
COc1ccc(C(=O)NC2CCCCCC2)cc1S(=O)(=O)N1CCCc2ccccc21	n	n	u	7.08µM
CCOc1ccc(C(=O)NC(=S)Nc2ncccc2C)cc1[N+](=O)[O-]	33	25	n	n
CCCc1cc(C(=O)Nc2ccccc2C(=O)OC)no1	n	n	x	x
CC(=O)Nc1c(C)nn(-c2ccccc2)c1N1CCC(C(=O)Nc2ccc(F)cc2Cl)CC1	x	x	x	n
COc1cc2nc(C3CCC3)n(NC(=O)c3ccco3)c(=O)c2cc1OC	n	n	u	n
COc1cccc(-n2c(C)nc3c(cnn3-c3ccc(C)c(C)c3)c2=O)c1	x	x	u	n
